In all, about 68,000 sequences were measured (“fluorescence intensity (a.u.)”: median about 9,100, highest 2% from about 16,000 on). The entries come from a sample that favours the highest values as a whole.

Sequence of OsWRKY34 (Q0JBA9 entry or part of it): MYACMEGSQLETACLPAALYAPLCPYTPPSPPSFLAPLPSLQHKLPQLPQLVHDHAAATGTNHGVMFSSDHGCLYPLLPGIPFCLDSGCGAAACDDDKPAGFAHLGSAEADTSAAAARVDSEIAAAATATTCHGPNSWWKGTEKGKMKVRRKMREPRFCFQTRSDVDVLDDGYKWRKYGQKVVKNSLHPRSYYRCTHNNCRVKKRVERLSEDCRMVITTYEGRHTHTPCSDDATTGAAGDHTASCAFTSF

The target of the assay is OsWRKY34 (Oryza sativa, UniProt Q0JBA9 1-250). The assay is described as follows: protein-binding microarray (RPBM); PBS, 2% BSA, 51.3 ng/ul salmon testes DNA, 50 uM zinc acetate, 200 nM TF, 25 C, 1 h; high values mean tight binding. As to conditions: protein: recombinant; tags: N-terminal polyhistidine and DsRed monomer fusion (pET32a); label: CyDye5-dUTP incorporated in the synthesized complementary strand; 3' TTTTT single-stranded linker to array surface; dsDNA, one strand shown. The essentials:
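Polyhistidine-tagged DsRed fusions of transcription factors, joined at the N-terminus, were expressed in E. coli BL21-CodonPlus and isolated on Ni–NTA. They were incubated at 200 nM for 1 h at 25 °C on a custom Agilent array, double-stranded and BSA-blocked, in PBS with 2% BSA, salmon testes DNA and 50 µM zinc acetate. The binding signal is per-feature fluorescence intensity (arbitrary units) read on an Axon 4000B scanner after washing.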
“CAGAGCTCTTCCTGCTGTACCTACCAAGCTCTTACTTTGACGGAGTCACCTAGTGCAG”: the binding signal was 8060 fluorescence intensity (a.u.).
As for “CATTTATCTATTTATCTATCTATATATATTATATTATATTCGGAGTCACCTAGTGCAG”, the figure is 8560 fluorescence intensity (a.u.); as for “ATCATCCCATCCCATCTCATCCGTCCATCCGCCAACTCATCGGAGTCACCTAGTGCAG”, 12300 fluorescence intensity (a.u.).
As for “GCAGCGACGACATCTGACGGCCTCACCTACCTTTCGGTCTCGGAGTCACCTAGTGCAG”, the figure is 8460 fluorescence intensity (a.u.).
As for “TTCAAAATGTTTGACACCATTGACTTTTTAGCATATGTTTCGGAGTCACCTAGTGCAG”, the figure is 10000 fluorescence intensity (a.u.).
Regarding “ACACATAAACTTCTAACTTTTCCGTCACATCGTTCCAATTCGGAGTCACCTAGTGCAG”, the binding signal was 8380 fluorescence intensity (a.u.).
For “CTGAGTTCTGTATTGGATCAGCTTCATGTTATCGGCATCACGGAGTCACCTAGTGCAG” the value was 8450 fluorescence intensity (a.u.).
For the sequence “TGTCTGGTCAACGCACAATTTCGGTCAGTAACTCCCTGGCCGGAGTCACCTAGTGCAG”, the binding signal was 9770 fluorescence intensity (a.u.).
For “CGTCTTTTCTCCTTGTCTTGCTAGCCATATCAACGGAAGGCGGAGTCACCTAGTGCAG” the value was 8080 fluorescence intensity (a.u.); for “CTGCCTCGCTGCCGCCTGCCGTCTCCCCGGGCCCATCTTTCGGAGTCACCTAGTGCAG”, 8210 fluorescence intensity (a.u.).
For “TCGATTCCGGCGTGCGAATTCCTCCACCTCGCCGCCGCCGCGGAGTCACCTAGTGCAG” the value was 8810 fluorescence intensity (a.u.); for “TGTATGTGTGGTGTGTGTTCATGTGCATCCTGAATTTTACCGGAGTCACCTAGTGCAG”, 14200 fluorescence intensity (a.u.); for “GGTCAAATTCTCATTTTGCAATATCCCACAGCTAATTACACGGAGTCACCTAGTGCAG”, 9540 fluorescence intensity (a.u.).
As for “GATTGTATATGCCTGATAGGACTAGTTAGTGTGTTTTCTTCGGAGTCACCTAGTGCAG”, the figure is 9220 fluorescence intensity (a.u.); as for “ACTCACCTCTCTCATCTTTCGTGCACACATTTTTCAATTTCGGAGTCACCTAGTGCAG”, 17700 fluorescence intensity (a.u.); as for “TACCTGTTTGTTTTTAAGTTCAGATATTATATTACGTAACCGGAGTCACCTAGTGCAG”, 8930 fluorescence intensity (a.u.).
As for “CATTTGTGGTTTGTACATATTTATATAAGTTATTATAAATCGGAGTCACCTAGTGCAG”, the binding signal is 9060 fluorescence intensity (a.u.).
As for “CGTCTCTAAATACTTGACGCCGTTGACTTTTTTAAATATGCGGAGTCACCTAGTGCAG”, the figure is 26900 fluorescence intensity (a.u.).
As for “GTGGTGGTGCGCGGCGGCGGCGGCGGGGAGGGGTGTGTGTCGGAGTCACCTAGTGCAG”, the figure is 24500 fluorescence intensity (a.u.); as for “AGCTTCAACCTCTTGTAACTTTCCTTTGAGTATATCTCTCCGGAGTCACCTAGTGCAG”, 10200 fluorescence intensity (a.u.).
For “GCGGGGTTCGTGGTGTGTGCGTGTGCGTCTCTCTCTGTCTCGGAGTCACCTAGTGCAG” the value was 21100 fluorescence intensity (a.u.); for “GCGCTCGCCGCTGCCGCAAGCTCGCCTCCGACCCCGGCCACGGAGTCACCTAGTGCAG”, 9530 fluorescence intensity (a.u.).
With “GGAGGGTTAGATCACCAGGGGCGGGTTGATGCAAAAAATTCGGAGTCACCTAGTGCAG”, the binding signal was 17000 fluorescence intensity (a.u.).
In the case of “ACTCTCCCGTTATTGCCGCCACCGGACCGCTAGCTCCGCACGGAGTCACCTAGTGCAG”, the binding signal is 9570 fluorescence intensity (a.u.).
For “CTCTCGACCACTTCCATTCCTTCCCGGGCTCGCCGCGCCGCGGAGTCACCTAGTGCAG” the value was 9780 fluorescence intensity (a.u.); for “GTCGGTGGAGCGGCCCTTTTTATTTCTGTGGGAGGAGGGTCGGAGTCACCTAGTGCAG”, 9300 fluorescence intensity (a.u.); for “CTAGGAGGAGGATTAGTTCTTGCGCATCGCTTCTGAGCTCCGGAGTCACCTAGTGCAG”, 8200 fluorescence intensity (a.u.).
For “GATTATTTGCTTTACGGTTTTTTAAAAAAATTTCTTCATACGGAGTCACCTAGTGCAG” the value was 9590 fluorescence intensity (a.u.).
For “TTTTTCTTTTCTTTTTTGCTTTTGAATTGTGGGGTTGTAACGGAGTCACCTAGTGCAG” the value was 8790 fluorescence intensity (a.u.).
For the sequence “TGAGACAAAGCACATTCTACCCAAGGCCAGTTGCACCAACCGGAGTCACCTAGTGCAG”, the binding signal is 8080 fluorescence intensity (a.u.).
As to “AGGAGAGAAAGGAAGGTGGTGTGGGTGGTTGGTGGTGGTGCGGAGTCACCTAGTGCAG”, the binding signal is 10300 fluorescence intensity (a.u.).
As for “CAAAATCCTTTTTCTTTTTTTCATTTTTTCTGTGCTTTTTCGGAGTCACCTAGTGCAG”, the figure is 8680 fluorescence intensity (a.u.); as for “GTGGTCCGGTGGTGGGGTGATGGGGCGTGGCGGTTCTGTCCGGAGTCACCTAGTGCAG”, 15400 fluorescence intensity (a.u.).
With “ACAGCCTATATACACTACTCACTCCGTCTCAGAATATAAGCGGAGTCACCTAGTGCAG”, the binding signal was 8900 fluorescence intensity (a.u.).
Consider “ATGGTTCGATTATTGGTGGAGTTCTCTCTCGGTTTCTCCGCGGAGTCACCTAGTGCAG”, for which the binding signal is 10600 fluorescence intensity (a.u.).
As for “GGTTGTAGGTGGAGGAGGAGGAGGGGCGGTTCCGGAGTTTCGGAGTCACCTAGTGCAG”, the figure is 22600 fluorescence intensity (a.u.); as for “GTCGTTGATTTTTTTAAAAATGTTTAACCGTTCGTTTTATCGGAGTCACCTAGTGCAG”, 8170 fluorescence intensity (a.u.).
For “CGTGTCGAGCTCTGTCTCCTCGTCTTCATCCGCCGCTTCACGGAGTCACCTAGTGCAG” the value was 18100 fluorescence intensity (a.u.); for “GCGGTGGAGGGCCGGCGGAGAGGGGAGCAGCGGTGGAGGGCGGAGTCACCTAGTGCAG”, 11000 fluorescence intensity (a.u.); for “AGAGGTGGAGGAGAGGAGGGGAGGGGAGGGGAGGTGAGGGCGGAGTCACCTAGTGCAG”, 18700 fluorescence intensity (a.u.).
For “TCGGGGCGGGTCTGGGAGGGCTTGCGCTTGACACGGACGACGGAGTCACCTAGTGCAG” the value was 17200 fluorescence intensity (a.u.); for “TCATATTGTACCTTCCACTTTTATTCTTTTAAAGCCTATACGGAGTCACCTAGTGCAG”, 9560 fluorescence intensity (a.u.); for “GGGATGGATGTGCTGGGTTGGTGGCTGGTTGGCTGGCCGGCGGAGTCACCTAGTGCAG”, 11000 fluorescence intensity (a.u.).
In the case of “TGGAGTGGAGTTTCGATAGGTGTGGCGGGGAGGGAGGGAGCGGAGTCACCTAGTGCAG”, the binding signal was 19800 fluorescence intensity (a.u.).

The values are drawn from publication PMC7819943, “Rice protein-binding microarrays: a tool to detect cis-acting elements near promoter regions in rice”.
